# Publication PMC11066047
# Assays:
# [1] = target: Heat shock protein homolog SSE1 (UniProt P32589); test: cross-link between two proteins; cross-linking mass spectrometry
# [2] = target: Heat shock protein homolog SSE2 (UniProt P32590); test: as above
# [3] = target: Isocitrate dehydrogenase [NAD] subunit 1, mitochondrial (UniProt P28834); test: as above
# [4] = target: Large ribosomal subunit protein eL30 (UniProt P14120); test: as above
# [5] = target: Small ribosomal subunit protein eS7A (UniProt P26786); test: cross-link between two proteins
# [6] = target: Large ribosomal subunit protein eL31A (UniProt P0C2H8); test: cross-link between two proteins; cross-linking mass spectrometry
# [7] = target: Large ribosomal subunit protein eL32 (UniProt P38061); test: as above
# [8] = target: Ribosome biogenesis protein ALB1 (UniProt P47019); test: as above
# [9] = target: Zuotin (UniProt P32527); test: as above
# [10] = target: Large ribosomal subunit protein eL38 (UniProt P49167); test: as above
# [11] = target: Large ribosomal subunit protein eL6A (UniProt Q02326); test: as above
# [12] = target: Large ribosomal subunit protein eL8B (UniProt P29453); test: as above
# [13] = target: Pescadillo homolog (UniProt P53261); test: as above
# [14] = target: Proteasome-interacting protein CIC1 (UniProt P38779); test: as above
# [15] = target: Large ribosomal subunit protein uL13B (UniProt P26785); test: as above
# [16] = target: Large ribosomal subunit protein uL4A (UniProt P10664); test: as above
# [17] = target: Large ribosomal subunit protein uL4B (UniProt P49626); test: as above
# [18] = target: Mitochondrial import inner membrane translocase subunit TIM14 (UniProt Q07914); test: as above
# [19] = target: NET1-associated nuclear protein 1 (UniProt Q02931); test: cross-link between two proteins
# [20] = target: Nucleolar complex protein 14 (UniProt Q99207); test: cross-link between two proteins
# [21] = target: Ribosomal RNA-processing protein 12 (UniProt Q12754); test: cross-link between two proteins
# [22] = target: Nucleolar protein 56 (UniProt Q12460); test: cross-link between two proteins
# [23] = target: Nucleolar protein 58 (UniProt Q12499); test: cross-link between two proteins; cross-linking mass spectrometry
# [24] = target: Prohibitin-2 (UniProt P50085); test: as above
# [25] = target: Proteasome subunit alpha type-2 (UniProt P23639); test: as above
# [26] = target: Proteasome subunit beta type-3 (UniProt P25451); test: as above
# [27] = target: Proteasome subunit alpha type-3 (UniProt P23638); test: as above
# [28] = target: Proteasome subunit alpha type-6 (UniProt P40302); test: as above
# [29] = target: Protein transport protein SBH2 (UniProt P52871); test: as above
# [30] = target: Ribosome biogenesis protein BMS1 (UniProt Q08965); test: cross-link between two proteins
# [31] = target: Ribosome biogenesis protein MAK21 (UniProt Q12176); test: cross-link between two proteins; cross-linking mass spectrometry
# [32] = target: Ribosome biogenesis protein YTM1 (UniProt Q12024); test: as above
# [33] = target: RuvB-like protein 2 (UniProt Q12464); test: as above
# [34] = target: Small ribosomal subunit protein RACK1 (UniProt P38011); test: as above
# [35] = target: Small ribosomal subunit protein uS10 (UniProt P38701); test: as above
# [36] = target: Small ribosomal subunit protein uS5 (UniProt P25443); test: as above
# [37] = target: Small ribosomal subunit protein eS12 (UniProt P48589); test: as above
# [38] = target: Small ribosomal subunit protein eS25A (UniProt Q3E792); test: as above
# [39] = target: Small ribosomal subunit protein eS28A (UniProt Q3E7X9); test: cross-link between two proteins
# [40] = target: Small ribosomal subunit protein uS11B (UniProt P39516); test: cross-link between two proteins; cross-linking mass spectrometry
# [41] = target: Small ribosomal subunit protein uS7 (UniProt P26783); test: as above
# [42] = target: Succinate--CoA ligase [ADP-forming] subunit alpha, mitochondrial (UniProt P53598); test: as above
# [43] = target: U3 small nucleolar RNA-associated protein 12 (UniProt Q12220); test: as above
# [44] = target: U3 small nucleolar RNA-associated protein 15 (UniProt Q04305); test: as above
# [45] = target: U3 small nucleolar RNA-associated protein 16 (UniProt Q08492); test: cross-link between two proteins
# [46] = target: U3 small nucleolar RNA-associated protein 21 (UniProt Q06078); test: cross-link between two proteins
# [47] = target: U3 small nucleolar RNA-associated protein 22 (UniProt P53254); test: cross-link between two proteins
# [48] = target: U3 small nucleolar RNA-associated protein MPP10 (UniProt P47083); test: cross-link between two proteins
# [49] = target: Ubiquitin-like protein MDY2 (UniProt Q12285); test: cross-link between two proteins; cross-linking mass spectrometry
# [50] = target: rRNA-processing protein FCF2 (UniProt Q12035); test: cross-link between two proteins
# Sequence of Pescadillo homolog (P53261 whole entry): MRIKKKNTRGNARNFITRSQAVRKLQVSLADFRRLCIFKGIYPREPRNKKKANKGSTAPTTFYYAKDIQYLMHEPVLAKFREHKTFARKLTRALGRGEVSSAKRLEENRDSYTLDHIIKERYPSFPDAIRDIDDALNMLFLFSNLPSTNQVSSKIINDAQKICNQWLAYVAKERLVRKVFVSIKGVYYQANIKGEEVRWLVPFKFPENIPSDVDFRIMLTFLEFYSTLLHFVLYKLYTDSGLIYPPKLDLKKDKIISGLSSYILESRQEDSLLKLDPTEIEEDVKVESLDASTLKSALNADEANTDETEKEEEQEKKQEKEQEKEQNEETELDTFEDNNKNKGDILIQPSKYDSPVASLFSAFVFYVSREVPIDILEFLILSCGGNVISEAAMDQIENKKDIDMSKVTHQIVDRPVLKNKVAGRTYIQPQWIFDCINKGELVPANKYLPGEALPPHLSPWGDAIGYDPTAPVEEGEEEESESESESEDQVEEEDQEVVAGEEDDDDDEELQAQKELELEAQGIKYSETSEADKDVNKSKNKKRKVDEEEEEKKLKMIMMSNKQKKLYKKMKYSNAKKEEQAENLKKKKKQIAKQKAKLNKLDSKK
# Sequence of Ribosome biogenesis protein YTM1 (Q12024 whole entry): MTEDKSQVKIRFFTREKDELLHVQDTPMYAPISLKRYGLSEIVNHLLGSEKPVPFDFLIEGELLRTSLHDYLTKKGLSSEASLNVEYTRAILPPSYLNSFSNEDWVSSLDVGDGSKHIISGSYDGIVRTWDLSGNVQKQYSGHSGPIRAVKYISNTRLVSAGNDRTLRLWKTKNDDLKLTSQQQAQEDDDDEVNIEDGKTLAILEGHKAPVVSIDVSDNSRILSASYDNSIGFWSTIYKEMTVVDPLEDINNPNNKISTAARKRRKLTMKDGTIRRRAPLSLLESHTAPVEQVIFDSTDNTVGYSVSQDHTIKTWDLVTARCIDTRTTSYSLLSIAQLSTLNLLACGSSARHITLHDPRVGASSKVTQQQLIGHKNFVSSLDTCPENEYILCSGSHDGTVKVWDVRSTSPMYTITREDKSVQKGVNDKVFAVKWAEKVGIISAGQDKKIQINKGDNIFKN
# Sequence of Small ribosomal subunit protein eS28A (Q3E7X9 whole entry): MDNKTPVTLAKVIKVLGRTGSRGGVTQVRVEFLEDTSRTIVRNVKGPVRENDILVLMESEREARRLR
# Sequence of Ribosome biogenesis protein MAK21 (Q12176 whole entry): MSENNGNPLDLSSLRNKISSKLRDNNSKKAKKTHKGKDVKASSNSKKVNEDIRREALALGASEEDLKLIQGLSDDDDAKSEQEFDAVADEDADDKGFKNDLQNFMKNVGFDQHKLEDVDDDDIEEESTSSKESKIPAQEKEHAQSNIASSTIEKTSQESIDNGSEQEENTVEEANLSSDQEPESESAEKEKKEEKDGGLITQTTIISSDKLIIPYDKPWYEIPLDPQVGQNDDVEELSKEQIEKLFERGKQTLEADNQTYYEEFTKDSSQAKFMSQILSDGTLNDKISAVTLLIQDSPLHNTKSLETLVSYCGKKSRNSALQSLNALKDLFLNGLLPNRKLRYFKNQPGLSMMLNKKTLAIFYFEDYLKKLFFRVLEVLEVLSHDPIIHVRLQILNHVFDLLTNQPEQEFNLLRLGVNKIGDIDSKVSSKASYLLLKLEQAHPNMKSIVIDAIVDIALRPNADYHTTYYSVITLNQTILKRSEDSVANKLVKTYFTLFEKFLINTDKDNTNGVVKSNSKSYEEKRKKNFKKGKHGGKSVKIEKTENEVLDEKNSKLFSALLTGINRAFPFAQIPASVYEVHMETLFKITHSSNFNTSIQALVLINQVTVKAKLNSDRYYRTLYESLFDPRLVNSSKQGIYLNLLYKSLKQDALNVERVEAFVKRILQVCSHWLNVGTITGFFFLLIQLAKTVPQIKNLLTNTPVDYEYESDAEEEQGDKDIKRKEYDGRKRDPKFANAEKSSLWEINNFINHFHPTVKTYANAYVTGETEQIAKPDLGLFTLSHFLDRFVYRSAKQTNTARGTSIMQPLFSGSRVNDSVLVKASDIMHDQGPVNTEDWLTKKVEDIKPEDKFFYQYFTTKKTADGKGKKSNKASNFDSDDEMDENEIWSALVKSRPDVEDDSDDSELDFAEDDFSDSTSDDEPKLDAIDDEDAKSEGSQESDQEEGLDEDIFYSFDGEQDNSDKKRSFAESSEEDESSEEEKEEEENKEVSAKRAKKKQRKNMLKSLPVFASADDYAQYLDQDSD
# Sequence of U3 small nucleolar RNA-associated protein 15 (Q04305 whole entry): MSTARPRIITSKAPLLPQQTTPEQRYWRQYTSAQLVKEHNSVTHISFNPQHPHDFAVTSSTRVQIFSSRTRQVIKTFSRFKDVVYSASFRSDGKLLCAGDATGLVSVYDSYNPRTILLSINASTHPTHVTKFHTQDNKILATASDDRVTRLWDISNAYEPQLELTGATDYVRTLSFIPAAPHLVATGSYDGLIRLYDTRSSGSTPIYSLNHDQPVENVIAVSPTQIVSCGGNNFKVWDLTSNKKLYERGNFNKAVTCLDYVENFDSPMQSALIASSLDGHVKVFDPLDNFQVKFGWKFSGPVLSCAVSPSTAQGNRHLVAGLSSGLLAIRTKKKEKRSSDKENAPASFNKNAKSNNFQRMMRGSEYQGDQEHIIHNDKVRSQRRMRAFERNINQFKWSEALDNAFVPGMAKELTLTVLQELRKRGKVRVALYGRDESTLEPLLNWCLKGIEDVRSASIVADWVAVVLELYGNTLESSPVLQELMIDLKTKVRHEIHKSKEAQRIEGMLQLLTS
# Sequence of Small ribosomal subunit protein uS5 (P25443 whole entry): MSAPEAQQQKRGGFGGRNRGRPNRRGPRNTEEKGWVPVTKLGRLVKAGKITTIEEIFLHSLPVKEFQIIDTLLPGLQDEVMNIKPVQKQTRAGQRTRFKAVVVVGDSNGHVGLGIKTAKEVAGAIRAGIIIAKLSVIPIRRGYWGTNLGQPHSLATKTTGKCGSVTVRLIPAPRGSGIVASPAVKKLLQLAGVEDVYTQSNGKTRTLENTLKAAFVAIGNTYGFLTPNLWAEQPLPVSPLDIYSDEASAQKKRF
# Sequence of Proteasome subunit alpha type-2 (P23639 whole entry): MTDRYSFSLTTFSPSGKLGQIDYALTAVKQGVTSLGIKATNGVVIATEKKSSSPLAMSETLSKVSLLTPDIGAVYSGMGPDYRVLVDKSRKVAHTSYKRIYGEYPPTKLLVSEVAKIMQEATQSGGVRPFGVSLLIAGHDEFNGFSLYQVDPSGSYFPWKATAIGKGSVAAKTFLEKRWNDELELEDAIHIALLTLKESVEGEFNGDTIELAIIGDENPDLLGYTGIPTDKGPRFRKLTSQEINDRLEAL
# Sequence of Large ribosomal subunit protein eL8B (P29453 whole entry): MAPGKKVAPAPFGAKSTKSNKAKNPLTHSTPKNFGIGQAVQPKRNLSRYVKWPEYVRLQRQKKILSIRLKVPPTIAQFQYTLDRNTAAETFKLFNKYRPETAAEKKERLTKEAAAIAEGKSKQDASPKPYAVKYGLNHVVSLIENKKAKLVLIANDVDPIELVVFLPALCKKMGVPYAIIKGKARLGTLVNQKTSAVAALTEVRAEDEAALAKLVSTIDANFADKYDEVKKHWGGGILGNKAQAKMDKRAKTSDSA
# Sequence of Heat shock protein SSA1, P10591 (P10591 whole entry): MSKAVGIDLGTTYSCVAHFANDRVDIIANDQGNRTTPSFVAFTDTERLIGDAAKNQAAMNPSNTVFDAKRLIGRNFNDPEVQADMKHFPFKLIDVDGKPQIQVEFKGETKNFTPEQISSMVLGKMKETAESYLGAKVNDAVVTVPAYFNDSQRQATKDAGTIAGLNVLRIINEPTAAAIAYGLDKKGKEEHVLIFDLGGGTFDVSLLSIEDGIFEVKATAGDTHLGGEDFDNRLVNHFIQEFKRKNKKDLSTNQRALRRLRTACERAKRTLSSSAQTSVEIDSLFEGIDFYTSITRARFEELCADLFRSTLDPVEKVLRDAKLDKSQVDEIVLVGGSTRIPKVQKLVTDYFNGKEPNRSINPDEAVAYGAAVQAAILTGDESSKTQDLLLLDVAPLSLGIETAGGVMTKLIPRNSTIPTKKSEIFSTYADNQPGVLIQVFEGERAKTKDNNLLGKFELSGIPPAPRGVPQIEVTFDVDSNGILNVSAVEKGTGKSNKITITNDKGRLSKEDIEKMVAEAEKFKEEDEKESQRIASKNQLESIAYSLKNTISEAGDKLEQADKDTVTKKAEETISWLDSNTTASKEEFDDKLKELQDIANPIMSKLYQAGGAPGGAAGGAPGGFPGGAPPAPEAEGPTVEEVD
# Sequence of Proteasome-interacting protein CIC1 (P38779 whole entry): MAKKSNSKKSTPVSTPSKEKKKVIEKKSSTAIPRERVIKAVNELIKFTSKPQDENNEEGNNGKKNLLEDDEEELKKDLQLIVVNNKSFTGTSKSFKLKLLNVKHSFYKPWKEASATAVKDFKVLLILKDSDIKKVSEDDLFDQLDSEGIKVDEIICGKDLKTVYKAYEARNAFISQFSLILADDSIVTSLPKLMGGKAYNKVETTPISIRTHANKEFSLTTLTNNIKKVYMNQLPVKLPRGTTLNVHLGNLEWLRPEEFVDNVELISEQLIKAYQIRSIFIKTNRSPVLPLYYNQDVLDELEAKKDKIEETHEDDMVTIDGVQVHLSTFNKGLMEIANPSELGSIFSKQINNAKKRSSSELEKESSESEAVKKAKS
# Sequence of Proteasome subunit beta type-3 (P25451 whole entry): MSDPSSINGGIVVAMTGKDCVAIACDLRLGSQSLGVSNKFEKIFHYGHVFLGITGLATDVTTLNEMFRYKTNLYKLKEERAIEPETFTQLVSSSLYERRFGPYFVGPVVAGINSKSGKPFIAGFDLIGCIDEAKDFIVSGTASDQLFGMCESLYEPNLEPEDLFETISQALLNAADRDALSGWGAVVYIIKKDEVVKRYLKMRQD
# Sequence of Proteasome subunit alpha type-3 (P23638 whole entry): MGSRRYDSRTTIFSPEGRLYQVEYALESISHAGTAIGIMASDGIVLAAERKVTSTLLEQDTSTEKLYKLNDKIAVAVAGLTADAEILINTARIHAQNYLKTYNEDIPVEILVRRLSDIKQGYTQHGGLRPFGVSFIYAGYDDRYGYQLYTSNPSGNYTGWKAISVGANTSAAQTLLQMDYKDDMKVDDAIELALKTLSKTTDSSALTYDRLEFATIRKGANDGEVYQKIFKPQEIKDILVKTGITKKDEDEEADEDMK
substance,measurement,setting,value
"Heat shock protein SSA1, P10591",listed as a hit,[1],yes
same,listed as a hit,[2],yes
"Isocitrate dehydrogenase [NAD] subunit 2, mitochondrial, P28241",listed as a hit,[3],yes
"Small ribosomal subunit protein uS15, P05756",listed as a hit,[4],yes
same,listed as a hit,[5],yes
"Large ribosomal subunit protein uL22A, P05740",listed as a hit,[6],yes
same,listed as a hit,[7],yes
same,listed as a hit,[8],yes
same,listed as a hit,[9],yes
"Large ribosomal subunit protein eL22A, P05749",listed as a hit,[10],yes
"Large ribosomal subunit protein eL32, P38061",listed as a hit,[11],yes
"Large ribosomal subunit protein eL8A, P17076",listed as a hit,[12],yes
same,listed as a hit,[13],yes
same,listed as a hit,[14],yes
"Large ribosomal subunit protein eL27A, P0C2H6",listed as a hit,[12],yes
"Large ribosomal subunit protein uL3, P14126",listed as a hit,[15],yes
"Large ribosomal subunit protein uL30A, P05737",listed as a hit,[16],yes
same,listed as a hit,[17],yes
"Mitochondrial import inner membrane translocase subunit TIM16, P42949",listed as a hit,[18],yes
"U3 small nucleolar RNA-associated protein 10, P42945",listed as a hit,[19],yes
"U3 small nucleolar RNA-associated protein 8, P53276",listed as a hit,[19],yes
"Essential nuclear protein 1, P38333",listed as a hit,[20],yes
same,listed as a hit,[21],yes
"rRNA 2'-O-methyltransferase fibrillarin, P15646",listed as a hit,[22],yes
same,listed as a hit,[23],yes
"Large ribosomal subunit protein eL8B, P29453",listed as a hit,[13],yes
same,listed as a hit,[14],yes
"Prohibitin-1, P40961",listed as a hit,[24],yes
"Proteasome subunit alpha type-1, P21243",listed as a hit,[25],yes
"Proteasome subunit alpha type-3, P23638",listed as a hit,[25],yes
same,listed as a hit,[26],yes
"Proteasome subunit beta type-4, P22141",listed as a hit,[27],yes
same,listed as a hit,[26],yes
"Probable proteasome subunit alpha type-7, P21242",listed as a hit,[28],yes
"Sec sixty-one protein homolog, P38353",listed as a hit,[29],yes
"rRNA processing protein RCL1, Q08096",listed as a hit,[30],yes
"rRNA biogenesis protein RRP5, Q05022",listed as a hit,[31],yes
"Nucleolar complex protein 2, P39744",listed as a hit,[31],yes
"Pescadillo homolog, P53261",listed as a hit,[32],yes
"Ribosome biogenesis protein ERB1, Q04660",listed as a hit,[32],yes
"RuvB-like protein 1, Q03940",listed as a hit,[33],yes
"Small ribosomal subunit protein uS3, P05750",listed as a hit,[34],yes
same,listed as a hit,[35],yes
same,listed as a hit,[36],yes
"Ubiquitin-ribosomal protein eS31 fusion protein, P05759",listed as a hit,[37],yes
"Small ribosomal subunit protein uS7, P26783",listed as a hit,[38],yes
same,listed as a hit,[39],yes
"Small ribosomal subunit protein eS26A, P39938",listed as a hit,[39],yes
"Small ribosomal subunit protein eS1B, P23248",listed as a hit,[40],yes
"Small ribosomal subunit protein eS21A, P0C0V8",listed as a hit,[36],yes
"Small ribosomal subunit protein eS28B, P0C0X0",listed as a hit,[41],yes
"Succinate--CoA ligase [ADP-forming] subunit beta, mitochondrial, P53312",listed as a hit,[42],yes
"U3 small nucleolar RNA-associated protein 13, Q05946",listed as a hit,[43],yes
"U3 small nucleolar RNA-associated protein 21, Q06078",listed as a hit,[43],yes
"NET1-associated nuclear protein 1, Q02931",listed as a hit,[44],yes
"U3 small nucleolar RNA-associated protein 5, Q04177",listed as a hit,[44],yes
"Nucleolar complex protein 4, Q06512",listed as a hit,[45],yes
"Periodic tryptophan protein 2, P25635",listed as a hit,[46],yes
"Ribosomal RNA-processing protein 7, P25368",listed as a hit,[47],yes
"U3 small nucleolar ribonucleoprotein protein IMP3, P32899",listed as a hit,[48],yes
"Golgi to ER traffic protein 4, Q12125",listed as a hit,[49],yes
"U3 small nucleolar RNA-associated protein 6, Q02354",listed as a hit,[50],yes
